# Hits are enriched below; roughly 5% of the tested compounds scored in any of these assays.
# USP8 inh = blocks human USP8 ubiquitin-rhodamine cleavage | inhibition, % at 20 µM | hit rate 4.2% among 47,000 | purified USP8, Ub-rhodamine cleavage fluorescence, 30 min | P40818
# USP7 block = inhibitors of human USP7 deubiquitinase. Q93009. purified USP7, Ub-rhodamine cleavage fluorescence. inhibition, % at 20 µM. hit rate 0.3% among 47,000. AID 1645854
# UCHL1 inh = blocks human UCHL1 ubiquitin-rhodamine cleavage. inhibition, % at 20 µM. purified UCHL1, Ub-rhodamine cleavage fluorescence. hit rate 0.2% among 47,000. AID 1645859. P09936
# Target sequence (P09936 whole entry, looked up): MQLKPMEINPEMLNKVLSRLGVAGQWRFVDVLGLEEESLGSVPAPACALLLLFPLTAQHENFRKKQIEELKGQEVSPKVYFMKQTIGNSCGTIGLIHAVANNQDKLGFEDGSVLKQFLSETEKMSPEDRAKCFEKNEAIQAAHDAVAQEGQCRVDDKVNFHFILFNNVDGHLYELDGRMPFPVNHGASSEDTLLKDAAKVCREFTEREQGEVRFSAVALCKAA
# USP10 block = inhibitors of human USP10 deubiquitinase. inhibition, % at 20 µM. purified USP10, Ub-rhodamine fluorescence, 60 min. hit rate 1.1% among 47,000
# * hit, by the source's call. No stated cut-off is given here; in the data, active means inhibition above about 30%; inactive means the rest.
SMILES,USP8 inh,USP7 block,UCHL1 inh,USP10 block
COc1cccc(C(=O)NCC(=O)N2CCCc3ccccc32)c1,5,3,-1,1
COc1ccc(CCNC(=O)Cc2cc(-c3ccc(F)cc3F)on2)cc1OC,22,-4,-6,-6
Cc1oc(-c2ccc(C(=O)NCC3COCCO3)cc2)nc1CN1CCc2ccccc21 (stereo unspecified),-12,-3,-1,-8
COc1ccc(OC)c(C(C(=O)NC2CCCCC2)N(C(=O)c2ccc3c(c2)OCCO3)c2ccc(C)cc2)c1 (stereo unspecified),33*,8,11,8
O=C(O)c1cccc2[nH]c(-c3ccc(O)cc3)nc12,41*,4,2,3
O=C(NCc1cc(F)cc(F)c1)c1c(O)c2cnn(Cc3ccccc3)c2[nH]c1=O,17,3,0,11
CN1CCN(C(=O)c2ccc(-c3ccc(NCc4ccccc4)nn3)cc2)CC1,-209,-1,-2,-4
COC(=O)CCCNC(=O)C1c2ccccc2C(=O)N(Cc2ccccc2)C12CCCC2 (stereo unspecified),45*,-6,-2,-5
COc1ccc(C)cc1S(=O)(=O)NNc1nc(C)cc(C)n1,76*,5,0,2
Cn1cc2cccc(NC(=O)c3ccc(F)cc3)c2n1,91*,-2,5,2
O=C(NCc1ccc(F)cc1Cl)c1csc(C(=O)N2CCCC2)n1,-2,-10,-1,-1
CCOc1ccccc1CNC(=O)COCc1cc(-c2ccc(F)cc2)on1,3,-1,2,4
O=c1cc(Cc2ccccc2)nc2c(-c3ccccc3)c(COc3ccccc3)[nH]n12,-6,52*,10,62*
COC(=O)C(NC(=O)CCc1nnc2ccc(N3CCN(c4cccc(OC)c4)CC3)nn12)C(C)C (stereo unspecified),34*,1,0,-2
COc1ccc(-c2cc(C(F)F)n3ncc(C(=O)N4CCN(Cc5ccccc5)CC4)c3n2)cc1,10,4,10,3
O=C(COc1ccc(Cl)cc1Cl)Nc1ccccc1-c1nc2ccccc2[nH]1,27,24,4,28
Nc1c(C(=O)NCc2ccc3c(c2)OCO3)nnn1Cc1ccc(Br)cc1F,83*,16,7,31*
CCCn1cnc2cc(-c3noc(CNC(=O)c4cccs4)n3)ccc21,33*,6,0,-2
COc1ccc(NC(=O)N2CCc3nc4ccccc4n3CC2)cc1,3,2,3,0
N#Cc1ccccc1Cn1c(=O)n(CCC(=O)N2CC=C(c3ccccc3)CC2)c(=O)c2ccccc21,12,2,4,10
COc1ccc(-c2nonc2NC(=O)Cc2ccccc2)cc1,9,-5,2,2
CNC(=O)[C@@]12CCC3(CCN(C(=O)c4cccnc4)CC3)[C@@H]1CN(C(C)=O)C2,-90,0,-1,-3
CC(C)[C@@H]1C[C@@H]2C[C@H](N(CC(=O)O)C(=O)C3CCC3)C[C@@H]2CO1,23,4,2,-1
COc1ccc2c(c1)C[C@@H](c1cccnc1)N[C@H]2c1cccnc1,41*,-1,1,-1
C=C1CC[C@H]2[C@@](C)(COC(C)=O)CCC[C@]2(C)[C@H]1CC/C(C)=C/COC(C)=O,4,12,3,9
SMILES,USP8 inh,USP7 block,UCHL1 inh,USP10 block
O=C(Cc1coc2cc3c(cc12)CCC3)NC(Cc1ccccc1)c1nc2ccccc2[nH]1 (stereo unspecified),66*,-4,2,0
O=C(Nc1cccc(Cl)c1)N1CCC(c2cc(-c3ccco3)n[nH]2)CC1,80*,-7,-12,-5
N=C1C(c2nc3ccccc3s2)=C(O)CN1Cc1ccc(F)cc1,33*,3,-3,9
Cc1ccc(NC(=O)Cn2nc3c4c5c(sc4ncn3c2=O)CCCC5)cc1C,4,-3,-2,-5
O=C(Nc1ccc(Cl)cc1F)c1cc(-c2ccncc2)n[nH]1,-2,3,0,6
NS(=O)(=O)c1cccc(NC(=O)COc2ccc3c(c2)CCC3)c1,2,-25,1,-2
O=C(/C=C/c1cccc([N+](=O)[O-])c1)Nc1nc2n(n1)C(c1ccccc1)CC(=O)N2 (stereo unspecified),-50,10,5,25
O=C(CC1CC1)N1C[C@H](OCc2cccnc2)[C@H]2COC[C@H]21,-6,-2,-2,1
COc1ccc(CCn2nnnc2CN2CCN(c3ccccc3)CC2)cc1OC,2,-1,0,0
CCCc1noc(-c2ccc(-n3ncc(C(=O)N4CCN(C)CC4)c3C)nc2)n1,6,1,2,-1
O=C(Nc1cnn(Cc2c(Cl)cccc2Cl)c1)C(Sc1ccccc1)c1ccccc1 (stereo unspecified),-22,10,4,10
NC1=CC(=O)C(Nc2ccccc2O)=CC1=O,36*,-8,7,9
C/C(=C\C(=O)C[C@]12C(=O)O[C@]3(C)CC[C@H]1C[C@H]23)C(N)=O,-84,-17,-13,-3
CC1CCC2C(C)(C)C(O)CCC2(C)C12Cc1c(cc3c(c1O)CN(CCCCC(=O)O)C3=O)O2 (stereo unspecified),-63,0,-14,-16
CC(C)c1ccc(NC(=O)C2C3C=CC4(O3)C2C(=O)N(CCc2ccc(Cl)cc2)C4C(=O)NC2CCCCC2)cc1 (stereo unspecified),54*,6,3,9
CC(C)CC(NC(=O)c1ccc(Cl)cc1Cl)c1nc2ccccc2[nH]1 (stereo unspecified),89*,-1,14,13
O=C(NCc1ccccc1)c1cn(-c2cc(N3CCCCC3)ncn2)cn1,-24,-2,-1,3
CC(=O)c1c(C)[nH]c(C(=O)N2CCN(Cc3ccc4c(c3)CCO4)CC2)c1C,0,0,0,2
Cc1nnc(NC(=O)C(=O)c2cc(C)n(-c3ccc(Cl)cc3)c2C)s1,41*,6,5,2
COc1ccc(NS(=O)(=O)c2cc(NC(=O)CC(=O)c3ccc([N+](=O)[O-])cc3)ccc2Cl)cc1,58*,7,-1,58*
O=C(Cn1c(=O)n(CC(=O)NC2CCCC2)c(=O)c2ccccc21)Nc1ccc(F)cc1,37*,2,-2,16
Cc1ccc(C)c(Cn2nnc3c(=O)[nH]c(C4CCN(S(=O)(=O)c5ccc(S(=O)(=O)N6CCOCC6)cc5)CC4)nc32)c1,56*,12,5,15
CC(C)(C)c1ccc(C(=O)Nc2ccc(O)cc2C(=O)O)cc1,14,5,2,5
Cc1ccc(CNC(=O)Cn2c(=O)cc(-c3nc(C)no3)c3ccccc32)cc1,6,2,1,4
Cc1nc(C(=O)NC2(O)C(=O)c3ccccc3C2=O)cs1,72*,-94,29,27
CC(=O)c1cccc(NC(=O)COC(=O)c2sc3cc(F)ccc3c2Cl)c1,26,10,5,31*
